Compound activity as filed in PubChem BioAssay.
Bcl-xL primary = inhibitors of human Bcl-xL; GST-Bcl-xL / FITC-Bim BH3 peptide fluorescence polarization; inhibition, % at 10.9 µM; 320,000 compounds, 0.7% hits; AID 2129;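 active = inhibition above the mean of all tested compounds plus 3 SD, cutoff set per campaign, cut at about 30% in these data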;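 note: 0% = DMSO wells and 100% = unlabeled Bim-BH3 peptide competitor; inhibitors lower millipolarization by displacing the labeled peptide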
Target sequence (Q07817 whole entry, looked up): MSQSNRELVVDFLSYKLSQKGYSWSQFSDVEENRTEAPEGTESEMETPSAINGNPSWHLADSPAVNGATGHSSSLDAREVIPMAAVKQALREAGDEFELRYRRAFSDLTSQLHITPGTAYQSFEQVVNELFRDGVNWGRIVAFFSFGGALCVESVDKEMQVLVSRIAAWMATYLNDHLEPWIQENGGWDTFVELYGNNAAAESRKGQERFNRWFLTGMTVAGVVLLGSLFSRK
GLD-1 TGE inh = GLD-1-TGE RNA interaction inhibition (C. elegans); purified GLD-1 + fluorescein TGE RNA, fluorescence polarization; 320,000 compounds, 0.44% hits; AID 2280; inhibition, % at 5.96 µM;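 active = percent inhibition above a per-plate cutoff, the plate mean of test compounds plus 3 SD, cut at about 30% in these data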;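 note: 0% = DMSO wells with GLD-1 and probe and 100% = wells lacking GLD-1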
Mcl1-Noxa inh = Mcl-1/Noxa interaction inhibition. 220,000 compounds, 1.5% hits. inhibition, % at 21.7 µM. AID 1022. TR-FRET Mcl-1/Noxa peptide binding, 2 h;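 active = compounds that cut the protein-peptide binding signal by more than 50% relative to plate controls in a single-dose test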;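 note: His-tagged Mcl-1 with rhodamine Noxa BH3 peptide and terbium anti-His antibody; 0% = Mcl-1 plus Noxa peptide wells and 100% = peptide-only wells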
Target sequence (Q07820 whole entry, looked up): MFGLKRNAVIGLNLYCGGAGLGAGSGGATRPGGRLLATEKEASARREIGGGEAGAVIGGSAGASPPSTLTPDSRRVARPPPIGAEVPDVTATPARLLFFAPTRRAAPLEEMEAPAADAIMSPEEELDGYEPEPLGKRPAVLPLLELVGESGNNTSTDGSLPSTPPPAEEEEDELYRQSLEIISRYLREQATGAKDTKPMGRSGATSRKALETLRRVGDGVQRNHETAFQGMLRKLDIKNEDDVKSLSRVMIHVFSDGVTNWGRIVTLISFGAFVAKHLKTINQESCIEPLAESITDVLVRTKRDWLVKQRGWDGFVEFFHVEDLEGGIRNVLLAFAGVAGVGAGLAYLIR
Mcl1 Bid PPI = Mcl-1/Bid interaction inhibition. Q07820. 220,000 compounds, 0.97% hits. AID 1021. inhibition, % at 21.7 µM. TR-FRET Mcl-1/Bid-Dy647 peptide binding, 1536-well;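 active = compounds that cut the binding signal by more than half at the single screening dose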;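 note: His-tagged Mcl-1 with europium anti-His antibody binding Bid BH3 peptide; 0% = Mcl-1 plus peptide wells and 100% = peptide-only wells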
MCL1-BIM inh = inhibitors of human MCL1 binding to BIM-BH3 peptide. Q07820. GST-MCL1 / FITC-Bim-BH3 fluorescence polarization. inhibition, % at 10.9 µM. 320,000 compounds, 0.68% hits. AID 2057;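 active = inhibition above the mean inhibition of all tested compounds plus 3 SD, set per campaign, cut at about 40% in these data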;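 note: 0% = DMSO wells and 100% = unlabeled Bim-BH3 peptide control; higher means more loss of mP so more displacement of Bim peptide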
Mcl-1 Bim block = inhibitors of Bim-Mcl-1 interaction, human; Bead-based flow cytometry, Bim peptide-Mcl-1 binding; inhibition, % at 10 µM; AID 1009; 190,000 compounds, 0.1% hits; Q07820; in the data active = inhibition above about 40%;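 note: 0% = no compound tracer wells and 100% = peptide blocker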
Bcl-xL conf = Bcl-xL (human) inhibition, MCL1 counter-screen confirmation. shares compounds with MCL1-BIM inh. inhibition, % at 10.9 µM. 1,700 compounds, 54% hits. AID 2166. GST-Bcl-xL / FITC-Bim BH3 peptide FP binding;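 active = inhibition above a cutoff equal to the mean inhibition of all tested compounds plus 3 SD, cut at about 30% in these data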;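 note: 0% = DMSO wells and 100% = unlabeled Bim BH3 control peptide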
MCL1 BIM confirm = confirmation of human MCL1 and BIM-BH3 interaction inhibitors | AID 2168 | inhibition, % at 10.9 µM | 1,700 compounds, 61% hits | GST-MCL1 / FITC-Bim-BH3 fluorescence polarization | shares compounds with MCL1-BIM inh;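 active = inhibition above the average of all tested compounds plus 3 SD, cut at about 40% in these data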;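 note: 0% = DMSO wells and 100% = unlabeled Bim-BH3 control peptide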
* marks the source's active call; other numbers are inactive results; nt = no result shown; + = active, no number. Compounds with a hit are over-represented: about 2.3% of the library has one in this group of screens.

SMILES | Bcl-xL primary | GLD-1 TGE inh | Mcl1-Noxa inh | Mcl1 Bid PPI | MCL1-BIM inh | Mcl-1 Bim block | Bcl-xL conf | MCL1 BIM confirm
COc1cccc(NC(=O)COc2cccc3c2CCNC3=O)c1 | -0.1 | -0.4 | nt | nt | -0.7 | nt | nt | nt
OCC[C@H]1C[C@@H](O)[C@H](O)[C@@]2(Cc3ccccc3CO2)O1 | 2.5 | -1.4 | nt | nt | 7.1 | nt | nt | nt
O=C1/C(=C/c2ccccc2)SC(=S)N1C1CCS(=O)(=O)C1 (stereo not given) | 5.8 | 4.8 | -9.0 | -25.9 | 9.9 | nt | nt | nt
O=c1[nH]c(S)c(/C=C2\C=Nc3ccccc32)s1 | 76.7* | 45.2* | 62.2* | -3.8 | 76.3* | nt | 86.0* | 107.8*
Nc1ccc2nc3c(=O)n(CCc4ccccc4)c(=O)[nH]c3nc2c1 | 180.5* | 191.1* | -181.0 | -32.2 | + | nt | 182.4* | +
COc1ccc(CNC(=O)Cn2ncn3c(cc4ccccc43)c2=O)cc1 | -1.9 | 1.3 | 2.7 | -5.1 | 4.3 | nt | nt | nt
CCN(CC(=O)Nc1c(F)cccc1F)C(=O)CC1CCCCC1 | 3.0 | 2.5 | nt | nt | 6.0 | nt | nt | nt
O=C(O)CN1C(=O)/C(=C\c2ccccc2OCc2ccc(Cl)cc2Cl)SC1=S | 17.0 | -4.1 | nt | nt | 55.1* | nt | 30.6* | 45.4*
COc1cc(C(=O)Oc2cccc(C)c2)cc(OC)c1OC | 1.6 | 1.5 | -8.5 | -14.6 | 0.9 | -5.0 | nt | nt
Nc1ccccc1C#CC(=O)c1ccccc1 | -2.4 | -9.3 | nt | nt | -8.5 | nt | nt | nt
COc1ccc(NC(=O)c2ccc(COc3ccc(C)cc3)o2)cc1 | 5.6 | 0.0 | 9.8 | 1.3 | 2.3 | 1.0 | nt | nt
C=CCn1c(SCC(=O)c2ccc(O)c(O)c2)nnc1-c1ccccc1OC | 8.6 | 3.1 | 18.7 | -57.8 | 54.3* | -2.0 | 8.7 | 17.9
O=[N+]([O-])c1cc(/C=N\Nc2nc(-c3ccccc3)cs2)ccc1O | 12.6 | 0.5 | 20.4 | -37.6 | 15.0 | 0.0 | nt | nt
COc1ccc(NC(=O)c2cc(-c3ccco3)nc3ccccc23)cc1 | 4.6 | 0.7 | nt | nt | 3.2 | nt | nt | nt
Cc1ccccc1-c1cc2nc(C)c(Cl)c(=O)n2[nH]1 | 2.4 | -1.6 | nt | nt | 0.6 | nt | nt | nt
COc1ccc(CC(=O)Nc2cccc(C(=O)Nc3cccc(C)c3)c2)cc1 | 5.7 | 6.2 | -7.9 | -33.5 | 117.6* | -1.0 | 0.8 | 4.7
O=C(O)C(O)c1ccccc1 (stereo not given) | 4.5 | -2.0 | -13.2 | 8.0 | -3.2 | -1.0 | nt | nt
O=C(Cc1ccccc1F)N1CCN(S(=O)(=O)c2ccc(Cl)cc2)CC1 | -8.9 | 4.2 | nt | nt | -15.3 | nt | nt | nt
O=C1c2cccc(O)c2C(=O)c2c(O)cccc21 | 119.3* | 92.1* | 9.0 | 8.0 | 157.7* | -1.0 | 80.9* | 96.8*
CC1=CC2=C(OC1N(C)C)c1cccc3cccc(c13)C2=O (stereo not given) | 122.4* | 110.4* | 13.3 | -4.9 | 142.9* | 4.0 | 35.6* | 38.6
COC(=O)c1ccccc1NC(=O)C/C(C)=N/NC(=O)Cc1ccc(Cl)cc1 | 4.5 | -3.5 | nt | nt | 53.4* | nt | -1.5 | 25.2
CCOC(=O)N1CCc2c(sc(NC(=O)CCS(=O)(=O)c3ccccc3)c2C(N)=O)C1 | 9.9 | 17.1 | nt | nt | 47.6* | nt | 12.5 | 17.8
C=CCn1c(SCC(=O)c2ccc(O)c(O)c2)nnc1-c1cccnc1 | 9.1 | 3.7 | 58.0* | -35.9 | 40.8* | nt | 12.1 | 47.2*
CCCOc1ccc(C(=O)NCCC(=O)NCCCC(=O)OCC)cc1 | -2.6 | 0.2 | nt | -21.3 | 1.1 | 3.0 | nt | nt
Nc1ccc(C(=O)OCC(=O)NC(=O)c2ccccc2)cc1[N+](=O)[O-] | 6.3 | 5.1 | nt | nt | 4.2 | nt | nt | nt
SMILES | Bcl-xL primary | GLD-1 TGE inh | Mcl1-Noxa inh | Mcl1 Bid PPI | MCL1-BIM inh | Mcl-1 Bim block | Bcl-xL conf | MCL1 BIM confirm
Cc1ccc(/C=C2/NC(=O)N(Cc3ccc(Br)cc3)C2=O)o1 | 21.5 | 25.1 | 19.0 | -14.6 | 46.4* | -1.0 | -1.6 | 20.9
N#Cc1c(SCC(=O)Nc2nc3ccc(Br)cc3s2)sc2c(O)cc(=O)[nH]c12 | 19.4 | -8.1 | nt | nt | 47.8* | nt | 22.8 | 54.1*
COc1ccc(/C=N/NC(=O)c2nn(-c3ccccc3)c(=O)c3c(N)scc23)cc1 | 25.3 | 4.9 | 54.7* | -36.1 | 41.0* | -1.0 | 12.1 | 1.5
O=C(O)CCn1cc(C(=O)O)c(-c2ccccc2)n1 | 2.4 | 4.3 | -18.3 | -14.0 | 7.3 | nt | nt | nt
Cc1ccc(NC(=S)Nc2ccc(S(=O)(=O)N3CCOCC3)cc2)cc1S(=O)(=O)N1CCOCC1 | 5.9 | -7.0 | 17.7 | -27.3 | 2.2 | -1.0 | nt | nt
N#Cc1c(=O)c2nc(NCc3ccccc3)ncc2n2ccccc12 | 43.6* | 20.4 | 35.1 | -9.5 | 53.0* | 5.0 | 32.4* | 43.1*
CCCC1OC23CCCCC2C(C#N)(C(=N)O3)C1(C#N)C#N (stereo not given) | 54.9* | 54.6* | 6.2 | -12.9 | 55.9* | -1.0 | 16.5 | 16.2
N#Cc1cc2c(=O)n3ccccc3nc2n(Cc2ccco2)c1=NC(=O)c1ccco1 | 54.4* | 23.4 | 11.4 | -31.6 | 75.2* | 3.0 | 14.5 | 12.2
COc1cc(C(CC(=O)N2CCCC2)c2c(OC)cc(OC)c3c(-c4ccccc4)cc(=O)oc23)cc(OC)c1OC (stereo not given) | 7.5 | 0.4 | 35.5 | -48.8 | 18.8 | nt | nt | nt
Nc1ccc(C(=O)O)c(O)c1 | 17.2 | 14.5 | 14.2 | -16.4 | 31.6 | 1.0 | nt | nt
CCCc1nc2ccccc2c(C(=O)O)c1CC | 5.9 | 7.1 | 8.0 | -6.6 | -4.1 | -2.0 | nt | nt
Cn1cc(CN2CCC(C(=O)Nc3cccc(-c4cccc(F)c4)c3)CC2)cn1 | 4.5 | -2.6 | nt | nt | 81.8* | nt | 7.8 | 13.0
Cc1cccc(NC(=S)N2CCC(C(N)=O)(N3CCCCC3)CC2)c1C | -0.1 | 8.0 | -5.6 | -38.4 | 4.4 | -24.0 | nt | nt
Cc1nn(Cc2nnc(SCC(=O)Nc3ccc(Cl)cc3)n2C)c(C)c1[N+](=O)[O-] | -1.2 | -2.4 | 0.2 | -30.1 | -8.7 | nt | nt | nt
Cc1cccc(C)c1NC(=O)CSc1nnc(-c2ccco2)c(-c2ccco2)n1 | 57.7* | 11.8 | 101.6* | 45.8 | 95.8* | 2.0 | -18.7 | -4.1
COc1ccccc1N(CC(=O)NCc1ccco1)S(=O)(=O)c1ccc(C)cc1 | 11.2 | -1.1 | nt | nt | 46.7* | nt | 33.1* | 79.0*
CC(C)NC(=O)N(C)C[C@H]1Oc2c(NC(=O)Nc3ccccc3)cccc2C(=O)N([C@H](C)CO)C[C@@H]1C | nt | 0.9 | nt | nt | nt | nt | nt | nt
CNC(=O)c1c(N)sc2c1CCCCC2 | 55.6* | 35.5* | 21.0 | 3.7 | 71.6* | -4.0 | 43.8* | 51.9*
CCOC(=O)c1cc2c(=O)n3ccccc3nc2n(Cc2ccco2)c1=NC(=O)c1ccc(OC)cc1OC | 48.8* | 18.6 | 6.0 | -25.9 | 52.2* | 0.0 | 11.2 | 11.6
Cc1c(C(=O)N(C)Cc2ccc(OC(F)F)cc2)oc2ccccc12 | -3.8 | 1.3 | nt | nt | -5.4 | nt | nt | nt
NC(CO)C(=O)NNCc1ccc(O)c(O)c1O (stereo not given) | 36.1* | 22.1 | 101.4* | 5.7 | 71.8* | 0.0 | 36.7* | 60.7*
